AmpC inh no detg: qHTS Inhibitors of AmpC Beta-Lactamase (assay without detergent); hit rate 0.52% among 330,000; P00811; Potency, µM (titrated, usually from 57.1 µM), most hits filed as inhibitors; AmpC nitrocefin hydrolysis, absorbance 480 nm, 0.0001% Triton; note: nearly all actives have a fitted effect of over 20% in size
Target sequence (P00811 whole entry, looked up): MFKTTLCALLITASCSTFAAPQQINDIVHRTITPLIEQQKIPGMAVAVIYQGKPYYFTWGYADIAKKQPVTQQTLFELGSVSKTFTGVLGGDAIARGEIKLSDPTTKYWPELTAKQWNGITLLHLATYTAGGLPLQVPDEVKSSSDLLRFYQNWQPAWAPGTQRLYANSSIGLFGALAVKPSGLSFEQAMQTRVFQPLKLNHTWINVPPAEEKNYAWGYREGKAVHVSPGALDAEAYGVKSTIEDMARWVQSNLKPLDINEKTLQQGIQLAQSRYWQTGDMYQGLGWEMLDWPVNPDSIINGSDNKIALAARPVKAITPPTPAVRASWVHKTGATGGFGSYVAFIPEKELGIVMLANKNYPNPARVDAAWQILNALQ
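AmpC (5.3 nM in the dispensed reagent) in 20 mM phosphate pH 7.0 with 0.01% (detergent screen) or 0.0001% Triton X-100 was preincubated with compounds for 15 min at room temperature. Nitrocefin was then added from an 800 uM solution, and hydrolysis was followed at 480 nm.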
Marburg entry inh: qHTS for inhibitors of binding or entry into cells for Marburg Virus. Marburg virus pseudotyped entry inhibition, cell reporter. Potency, µM (titrated, usually from 37.8 µM), usual class: inhibitors. hit rate 1.8% among 300,000; calls by dose curve; tested in HEK293 cells
AmpC detergent: qHTS Inhibitors of AmpC Beta-Lactamase (assay with detergent) | hit rate 0.041% among 370,000 | Potency, µM (highest dose often 114 µM), usual class: inhibitors | AmpC hydrolysis of nitrocefin, absorbance 480 nm, 0.01% Triton | AID 485294, 2010 | P00811; note: nearly all actives have a fitted effect of over 25% in size
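20 mM phosphate pH 7.0 + 0.01% (detergent screen) or 0.0001% Triton X-100; 5.3 nM AmpC reagent; cpd preinc 15 min RT; nitrocefin (800 uM stock) to start; A480 q20 s × 4 min; Activity was normalised to no-enzyme and no-compound control wells.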
AMA1-RON2 inh: qHTS for Inhibitors of AMA1-RON; Towards Development of Antimalarial Drug Lead: Primary Screen; Plasmodium falciparum AMA1 (3D7) - RON2 peptide interaction; AlphaScreen AMA1-biotinylated RON2 peptide binding; Potency, µM (series often up to 58.2 µM), most hits filed as inhibitors; hit rate 0.2% among 360,000; AID 720542, 2013; note: nearly all actives have a fitted effect of over 45% in size
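AMA1 (3D7) with his tag at 25 nM final met compounds first, then biotinylated RON2 peptide at 25 nM; detection used donor plus acceptor beads, 10 µg/mL apiece, read by AlphaScreen after 30 min at room temperature.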
Lassa entry inh: qHTS for Inhibitors of binding or entry into cells for Lassa Virus. Lassa virus pseudotype entry inhibition, cell reporter. Potency, µM (series often up to 37.9 µM), hits mostly inhibitors. hit rate 1.2% among 300,000. AID 540256, 2011; calls by dose curve; tested in HEK293 cells; note: nearly all actives have a fitted effect of over 50% in size
Hits are given with their value; 0 = inactive; ? = inconclusive; - = no result shown; ! = not active in a repeat; [ ] = remark or other dose. The list is not random: actives were taken first. Their share in the collection is about 2.3%. Unless noted, calls come from the whole dose curve; as a rule, active = well fitted curve in the direction sought with a large enough effect; inconclusive = small, poorly fitted or top-dose-only effect, or another doubt; inactive = no such curve, though single readings can be large; an effect the other way counts as inactive or inconclusive.

SMILES | AmpC inh no detg | Marburg entry inh | AmpC detergent | AMA1-RON2 inh | Lassa entry inh
CCc1ccc(-c2nc(-c3ccncc3)no2)cc1 | 0 | 12.6µM | 0 | 0 | ?
Cc1cc(/C=N/Nc2nc(N)ncc2[N+](=O)[O-])c(C)n1-c1cccc(C(F)(F)F)c1 | 0 | - | 0 | - | -
CCCC(=O)N(c1ccc2oc(-c3ccccc3)c(C(=O)OCC)c2c1)S(=O)(=O)c1ccc(C)cc1 | - | - | 0 | - | ?
CCNC(=S)NNC(=O)c1cc(-c2ccc(OCC)cc2)nc2ccccc12 | 0 | ? | 0 | 0 | 1.16µM
O=C(NCc1ccccc1Cl)c1ccc2c(c1)N(Cc1ccccc1)C(=O)CS2 | - | - | 0 | - | 0
COc1ccccc1CNc1ccc(-c2nc(C)no2)cc1[N+](=O)[O-] | - | ? | 0 | - | 0
Clc1ccc(/C=N/N2CCN(Cc3ccccc3Cl)CC2)cc1 | 0[11.4 µM] | 0 | 0 | 13µM | 0
Cc1cc(/C=N/Nc2ncnc(N)c2[N+](=O)[O-])c(C)n1-c1ccccc1 | 0 | ? | 0 | 0 | 1.1µM
Cc1cccc(-c2nnc(C3CCN(S(=O)(=O)c4cccc(Cl)c4)CC3)o2)c1 | - | ? | 0 | - | 0
O=C(NCCN1CCOCC1)c1cc(-c2ccc(Cl)cc2)on1 | 0 | 0 | 0 | 0 | ?
N#C/C(=C/c1ccc2c(c1)OCO2)C(=O)NCCc1c[nH]c2ccccc12 | 0.28µM | 0 | 0 | ? | 0
COc1ccc(NC(=O)c2cc3c([nH]c4ccccc43)c(C)n2)cc1 | 8.9µM | 0 | 0 | 0 | 0
CCCCn1c(=N)n(CCCOc2ccc(F)cc2)c2ccccc21 | - | 10µM | 0 | - | ?
O=S(=O)(/C(=C\c1ccc(C(F)(F)F)cc1)c1nc2ccccc2[nH]1)c1ccccc1 | - | 4µM | - | 0 | 3.5µM
CNCCCC1c2ccccc2C=Cc2ccccc21 | 0 | 3.5µM | 0 | 0 | ?
CCOC(=O)N(C)c1ccc(C(O)(C(=O)OC)C(F)(F)F)cc1 (configuration not stated) | 0 | 0 | 0 | 0 | 0
CCOc1cc(CNCCO)cc(Br)c1OCc1ccccc1Cl | 0 | 16µM | 0 | 0 | ?
N#C/C(=C/c1ccc(O)c(O)c1)C(=O)NCc1ccc(Cl)cc1 | 0 | 0 | 0 | 0 | ?
CCOC(=O)c1cc(-c2ccccc2)n(CCC(=O)Nc2ccc(C(F)(F)F)cc2)c1C | - | - | 0 | - | ?
Cc1ccc(C(C(=O)NCC2CCCO2)N(C(=O)c2snc(C(N)=O)c2N)c2ccc3c(c2)OCCO3)cc1 (configuration not stated) | 0 | ? | 0 | ? | 6.3µM
COc1ccc(Cc2noc(-c3ccccc3)n2)cc1OC | 0[11.4 µM] | - | ? | 0 | -
CC(C)=CCc1c(O)cc(O)c2c1OC(c1ccc(O)cc1)CC2=O (configuration not stated) | - | - | - | 0 | -
COc1ccc2c3c(c(=O)oc2c1)C1O[C@](c2ccsc2)(Cc2cc(C#N)ccc21)O3 | 5.01µM | - | ? | - | -
COCCCn1c(=N)c(C(=O)NCc2ccco2)cc2c(=O)n3ccccc3nc21 | - | 2.5µM | 0 | - | 0
Cc1ccc(C(=O)Nc2ccc(C(=O)NCC3CCCO3)cc2)cc1 (configuration not stated) | 0 | - | 0 | 0 | -
SMILES | AmpC inh no detg | Marburg entry inh | AmpC detergent | AMA1-RON2 inh | Lassa entry inh
CCc1ccccc1NC(=O)/C(=C/c1ccco1)c1ccccc1 | 0 | ? | 0 | 0 | 16µM
CC#CCN1C(=O)NC(c2ccccc2)C(C#N)=C1C (configuration not stated) | - | 0 | - | - | -
Cc1ccc(NC(=O)/C=C/c2ccco2)nc1 | 0 | 7.1µM | 0 | 0[2.32 µM] | ?
CCOC(=O)c1c(C)[nH]c(CCC(=O)Nc2c(C)cccc2CC)c1C | - | - | 0 | - | 0
O=C(Cn1cc(SCc2ccccc2F)c2ccccc21)N1CCCCCC1 | - | - | 0 | - | ?
CC(C)NCC(O)COc1ccc(CC(N)=O)cc1 (configuration not stated) | 0 | 0 | 0 | 0 | 0
CC1CCCN(C2=C(NS(=O)(=O)c3ccc(Br)cc3)C(=O)c3ccccc3C2=O)C1 (configuration not stated) | 0 | 0 | ? | ? | 0
Cn1cc(C(=O)NCCc2ccc(Cl)cc2)c(=O)c2cc(S(=O)(=O)N3CCOCC3)ccc21 | - | 0 | 0 | - | 0
C=C(C)C(=O)C=CCCCC=CC(=O)OCC | - | 0 | - | - | -
CC(C)NC[C@H](O)COc1cccc2[nH]ccc12 | 0 | ? | 0 | 0 | 0
N#C/C(=C\c1ccc(-c2ccc(Br)cc2)o1)C(=O)NCCc1c[nH]c2ccccc12 | 8.9µM | ? | 0 | 0 | ?
Cc1cccc(N=C2NC(=O)/C(=C/c3cccn3C)S2)c1C | 0 | 8.91µM | 0 | 0 | ?
O=S1(=O)C=C(Sc2nc3ccccc3s2)c2ccccc21 | ? | 3.66µM | 0 | 0 | ?
COCc1cc(CN2CCCC2)c(O)c2ncccc12 | 0 | 25.9µM | 0 | 9.47µM | ?
CC(C)CCNC(=O)C1C2C=CC3(CN(Cc4ccccc4Cl)C(=O)C13)O2 (configuration not stated) | 8.9µM | - | ? | 0 | -
Cc1ccc(NCC(=O)c2ccccc2)cc1Cl | 0.316µM | 0 | 0 | 0 | 0
CN(C)S(=O)(=O)c1cccc(NC(=S)NNC(=O)c2cc3ccccc3cc2O)c1 | 25µM | 0 | 0 | 0 | 0
CNC(=O)c1ncccc1Nc1nc(Nc2cc3c(cc2OC)CCCN3C(=O)CN(C)C)nc2[nH]ccc12 | - | - | - | - | 4µM
CCOC(=O)c1c(Oc2ccc(C(C)=O)cc2)nnc(-c2ccccc2)c1-c1ccccc1 | - | ? | 0 | - | 0
CCN(CC)CCCN(C(=O)c1ccc(Br)cc1)c1nc(-c2ccc(OC)cc2)cs1 | 0 | 3.55µM | ? | 0 | ?
CC(=O)N1CCN(C(=O)CN2C(=O)NC(C)(c3ccc4ccccc4c3)C2=O)CC1 (configuration not stated) | 0 | 0 | 0 | 0[11.6 µM] | 0
CC(C)NC[C@H](O)COc1ccc(CC(N)=O)cc1 | 0 | 0.11µM! | 0 | 0 | 0
O=C(O)c1ccc(-n2cccc2/C=N/NC(=O)c2cc3cc(Br)ccc3o2)cc1 | - | 0 | - | - | -
N#CC1=C(N)OC2=C(CCC/C2=C/c2ccoc2)C1c1ccoc1 (configuration not stated) | 0.282µM | - | 0 | - | -
COc1cccc(/C=N/Nc2ncnc(N)c2[N+](=O)[O-])c1OC | 0 | ? | 0 | 0 | 8.2µM
SMILES | AmpC inh no detg | Marburg entry inh | AmpC detergent | AMA1-RON2 inh | Lassa entry inh
Cc1cccc(C(=O)NC(=O)Nc2ccc(-n3nc(C(F)(F)F)cc3C(F)(F)F)cc2)c1 | - | 0 | 0 | - | 0
COc1ccc(COc2cc(-c3cccc(OC)c3)nc3ccc(NC(=O)c4ccc(OC)cc4)cc23)cc1 | ? | ? | 0 | 0 | ?
O=C(NCCc1c[nH]c2ccccc12)c1ccc2c(c1)OCO2 | 0 | ? | 0 | 0 | 0
O=C1/C(=C/Nc2ccc3c(c2)OCO3)CCc2ccccc21 | 0 | ? | 0 | 0 | 1.41µM
COc1ccc(-c2nc(Cc3ccc(Cl)cc3)no2)cc1OC | 0 | 0 | 0 | 0 | 4µM
COc1cccc(-n2c(=O)c3c(C)c(C)sc3n(CC(=O)Nc3ccccc3OC)c2=O)c1 | - | ? | 0 | - | 0
CCC[C@H]1CN(Cc2cccnc2)C(=O)[C@H]1CC(=O)Nc1ccc(Br)cc1 | - | - | - | - | 0
Cc1cc(N2CCOCC2)nc(NCc2ccccc2)n1 | 0 | ? | 0 | 0 | 0

Compound activity deposited in PubChem by National Center for Advancing Translational Sciences (NCATS).
